Screens from PubChem.
Compounds with a hit are over-represented: about 7.2% of the library has one in this group of screens.
LASV entry inh: Lassa virus entry inhibition; Lassa virus pseudotype entry inhibition, cell reporter; 300,000 tested, 1.2% active; Potency, µM (highest dose often 37.9 µM), inactives show at the highest dose activity change, negative = inhibition, actives largely listed as inhibitors; AID 540256; calls by dose curve; tested in HEK293 cells; also: nearly all actives have a fitted effect of over 50% in size
RE007 growth inh: less growth of the S. pombe RE007 Vpr strain. S. pombe RE007 Vpr strain, BacTiter-Glo ATP luminescence, 24 h. Potency, µM (titrated, usually from 92.2 µM), for inactives: top-dose activity change, negative = less growth, most hits filed as inhibitors. 360,000 tested, 0.21% active. AID 651644; active = well fitted falling curve with a large enough effect; inconclusive = small, poorly fitted or top-dose-only effect; inactive = no such curve, though single readings can be large or run the other way; also: nearly all actives have a fitted effect of over 50% in size
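Fission yeast strain RE007, carrying one chromosomally integrated HIV-1 vpr copy, was seeded at OD 0.01 in PMG+AL medium with 23 nL pinned compound. After 24 h at 30 °C and 99% humidity, viability was read by BacTiter-Glo luminescence.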
Sm TGR block: inhibitors of Schistosoma mansoni thioredoxin glutathione reductase. Potency, µM (titrated, usually from 114 µM), for the others: at the highest dose activity change, negative = inhibition, actives largely listed as inhibitors. 360,000 tested, 3% active. purified TGR, DTNB reduction, TNB absorbance 405 nm. Q962Y6; also: nearly all actives have a fitted effect of over 60% in size
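First, TGR (20 nM dispensed) and NADPH were mixed with compound. Second, a 15 min room-temperature incubation followed. Third, further NADPH and then DTNB were added to start the reaction. Finally, TNB absorbance was monitored kinetically.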
MARV entry inh: Marburg virus entry inhibition; Marburg virus pseudotyped entry inhibition, cell reporter; Potency, µM (highest dose often 37.8 µM), inactives show at the top dose activity change, negative = inhibition, actives largely listed as inhibitors; 300,000 tested, 1.8% active; calls by dose curve; tested in HEK293 cells
HCV inhibitor: HCV inhibition. AID 651820. 340,000 tested, 3.4% active. Potency, µM (titrated, usually from 41.8 µM), inactives show at the highest dose activity change, negative = inhibition, actives largely listed as inhibitors. Huh7.5.1 HCVcc-Cre infection, luciferase reporter, 44 h
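Luciferase read-out (15 sec integration) after a 15 min room-temperature substrate step quantifies HCVcc-Cre infection. Cells, 1,000 per well, had compound added 4 h post-plating, then virus at ~0.5 moi, and were cultured 44 h.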
FMDV antiviral: foot and mouth disease virus antiviral activity. FMDV antiviral cell-based qHTS. Potency, µM (series often up to 57.9 µM), for the others: at the highest dose activity change, negative = inhibition, actives largely listed as inhibitors. 410,000 tested, 1.2% active. AID 1159524; calls by dose curve; tested in HEK293T cells; also: read-out not given here; nearly all actives have a fitted effect of over 45% in size
* hit, by the source's call; ? = inconclusive; . = no result given; [ ] = another dose, or the depositor's remark. Unless noted, calls follow the shape of the dose curve; as a rule, active = well fitted curve in the direction sought with a large enough effect; inconclusive = small, poorly fitted or top-dose-only effect, or another doubt; inactive = no such curve, though single readings can be large; an effect the other way counts as inactive or inconclusive. % is scaled to controls: 0 for no effect and ±100 for the full control effect; potency is read from the fitted curve at half-maximal effect.

SMILES	LASV entry inh	RE007 growth inh	Sm TGR block	MARV entry inh	HCV inhibitor	FMDV antiviral
COc1ccc(-c2ccc(CNCCCSc3nnnn3C)o2)cc1Cl	3%[46.1 µM]	.	-14%	-18%[46.1 µM]	.	41%
Cc1ccc(CN(Cc2cccn2-c2nnc(N3CCCC3=O)s2)C(=O)Nc2ccccc2C(F)(F)F)cc1	.	.	0%	?	.	-20%
Cc1ccc(-c2nc3scc(CCNS(=O)(=O)c4c(C)noc4C)n3n2)cc1	0%[46.1 µM]	.	-3%	.	.	20%
COc1cccc(C(=O)Nc2cc(C)on2)c1	.	-14%	.	.	.	48%
Cc1ccc(S(=O)(=O)N(C(=O)c2ccncc2)c2ccc(OC(=O)c3ccncc3)cc2)cc1	-18%	20%	-18%	-33%	4%	-20%
COc1ccc(N(C(C)C(=O)NCc2ccco2)S(C)(=O)=O)cc1 (centres undefined)	4%	13%	25µM*	0%[46.1 µM]	2%	-4%
Cc1ccc2c(=O)cc(C(=O)Nc3nnc(C)s3)oc2c1	?	.	5%	?	.	-24%
CC(=O)OC[C@H]1O[C@@H](ON=C2C[C@@H](O)[C@@H](O)[C@@H]3[C@H]4C(=O)N(C5CCCCC5)C(=O)[C@@H]4CC[C@@H]23)[C@H](OC(C)=O)[C@@H](OC(C)=O)[C@H]1OC(C)=O	.	.	.	-25%[14.2 µM]	.	.
COc1cc2c(cc1OC)C1OC(c3ccsc3)(C2)Oc2cc(C)oc(=O)c21 (centres undefined)	.	.	?	-40%[14.2 µM]	.	.
COC(=O)c1c(-c2ccc(OC)c(OC)c2)csc1N	6%	-11%	3%	0%	19%	-19%
CN(CCC#N)C(=O)COC(=O)c1c2c(nc3ccccc13)/C(=C\c1ccco1)CC2	?	-9%	.	?	13µM*	16%
Cc1nc(SCC(=O)N(C)Cc2ccco2)c2c(C)c(C)sc2n1	?	-2%	45µM*	7.3µM*	?	?
O=C(c1ccc(F)cc1)N1c2nc(-c3ccco3)nn2C2(CCCCC2)[C@@H]2CCCC[C@@H]21	2%[46.1 µM]	.	?	-6%[46.1 µM]	.	-26%
O=C(OCc1nnc(-c2ccc([N+](=O)[O-])cc2)o1)C1CC(=O)N(CCc2ccccc2)C1 (centres undefined)	8%	3%	89µM*	?	25%	-3%
C=CC(=O)N1C/C(=C/c2ccc(Cl)cc2)C(=O)/C(=C\c2ccc(Cl)cc2)C1	2.2µM*	-2%	.	?	4.5µM*	8.9µM*
Cc1ccc2nc(NC(=O)CSc3ncc(C(=O)Nc4ccc(F)cc4)c(=O)n3C)sc2c1	8%[46.1 µM]	.	1%	.	.	8%
Cc1cc(C(=O)NCCc2ccc(Cl)cc2)c2c(C)nn(-c3cccc(F)c3)c2n1	26%[46.1 µM]	.	16%	.	.	6%
O=C(Nc1ccc(CN2CCCCC2)cc1)c1sc2ccccc2c1Cl	-13%	-2%	-6%	?	11µM*	4%
COC(=O)c1c(OCc2ccccn2)cc(=O)n2c1CCN(C(=O)c1cc(C(C)C)nn1C)CC2	.	.	.	.	.	1%
Cc1cccc(Cn2c(NCC(C)O)nc3c2c(=O)n(C)c(=O)n3C)c1 (centres undefined)	-5%	8%	1%	-11%	4.5µM*	?
Cc1cccc(-n2cnc3cc(C(=O)NC4CCCCCC4)ccc32)c1	?	.	-2%	.	.	3%
CC1Oc2ccccc2N(Cc2cccc(F)c2)C1=O (centres undefined)	.	-3%	89µM*	.	4%	-5%
O=C1C[C@H](c2ccccc2)n2nc(N3C(=O)c4ccccc4C3=O)nc2N1	.	.	.	3%	.	.
O=C(Nc1ccc(C(=O)N2CCCC2)cc1)C1CCCCC1	?	-4%	.	.	3%	19%
COc1ccc(OC)c(NS(=O)(=O)c2cc3c(cc2Cl)N(C(C)=O)CCO3)c1	-3%[46.1 µM]	.	2.5µM*	.	.	40%
SMILES	LASV entry inh	RE007 growth inh	Sm TGR block	MARV entry inh	HCV inhibitor	FMDV antiviral
COc1ccccc1C(=O)N(Cc1nc(-c2ccc(Cl)cc2)no1)C(C)C	.	5%	-1%	.	11µM*	?
CCOc1ccc(N2C(=O)CC(Sc3nccc(C)n3)C2=O)cc1 (centres undefined)	2%	-27%	-30%	13%	2%	-5%
COc1ccccc1N(C)S(=O)(=O)c1ccc(C(=O)Nc2nnc(C)s2)cc1	-1%	10%	-4%	4%	-6%	-21%
COc1ccc(N=CC2=C(O)c3ccccc3C2=O)c(OC)c1	2.5µM*	-5%	-2%	?	17%	?
O=C(Nc1cccnc1)c1ccc(NS(=O)(=O)c2cc([N+](=O)[O-])ccc2Cl)cc1	.	0%	32µM*	.	7%	2%
Clc1ccc2c(NCCNC3CCCCC3)ccnc2c1	?	7%	.	1.6µM*	7.9µM*	-20%
COc1cccc(CC(=O)Nc2c(C(=O)N3CCN(c4ccccc4)CC3)oc3ccccc23)c1	20%[46.1 µM]	.	7%	-10%[46.1 µM]	.	48%
Cc1nc(N)sc1C(=O)N1N=N1	22%	1%	2.5µM*	4%[46.1 µM]	-2%	6%
Cc1cccc(NC(=O)CSc2nccn2-c2cccc(Cl)c2)c1C	-23%[46.1 µM]	.	-1%	.	.	-4%
Cc1cc(=O)[nH]c(N=N/C(=N/Nc2ccc(O)cc2)c2ccccc2)n1	20µM*	?	-26%	?	6%	-23%
CCC(O)CNC(=O)NC(=C(Cl)Cl)c1ccc(C)c(F)c1 (centres undefined)	.	19%	1%	.	16µM*	?
COc1ccc(C(C)=O)cc1CSc1nnnn1-c1ccc(O)cc1	.	5%	7.1µM*	.	-25%	-19%
COCCn1c(SCc2cccc([N+](=O)[O-])c2)nc2ccccc2c1=O	?	4%	3%	?	11µM*	?
Cc1cc(C=O)c(C)n1-c1cc(C(F)(F)F)ccc1N1CCOCC1	?	-4%	50µM*	?	21%	0%
CNC(=O)c1c(NC(=O)c2ccc(S(=O)(=O)N(C)c3ccccc3)cc2)sc2c1CCN(C(C)C)C2	.	-12%	3%	.	11µM*	-25%
CCOC(=O)c1nnc2c(-c3ccc(OC)cc3)c(C)nn2c1N	26%[46.1 µM]	.	?	1%[46.1 µM]	.	0%
